Consider 26 compounds from PubChem BioAssay (NCI).

Structures are written as SMILES. Where “and” joins values, the source holds several entries; their conditions need not be identical. Equal entries are not always repeated. The panel holds about 79,000 compounds, 15% with a hit somewhere; the sample as a whole holds those more often. The source holds several records for some structures; these can differ, active in one and inactive in another. Calls of active or inactive are those of the source. Rule as the data show it: active = growth inhibition above about 70%; inactive = the rest.

One experiment in a line: NCI Yeast Anticancer Drug Screen. Data for the cln2 rad14 strain (AID 165).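 Also: 0% = growth equal to vehicle treated cultures.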 As to conditions: S. cerevisiae cln2 rad14 strain, at 5.0 µM (retest, dose inferred, filed as 0.5), stronger effect = higher value. An outline of the steps:
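Relative to vehicle controls, growth inhibition of compound-treated cln2 rad14 yeast was recorded.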
For the compound `CC(=O)OC1OC(CI)C(OC(C)=O)C(OC(C)=O)C1OC(C)=O` (configuration not stated), the growth inhibition is 2% (inactive).
`Cc1cc(NS(=O)(=O)c2ccc(N=Nc3cc(N=Nc4ccc(S(=O)(=O)Nc5cc(C)nc(C)n5)cc4)c4c(NC(=O)C(Cl)Cl)cccc4c3OC(=O)C(Cl)Cl)cc2)nc(C)n1` (tested in a mixture with another compound): the growth inhibition was 16% (inactive).
For the compound `O=[N+]([O-])c1ccc(N/N=C/CC(O)(C(F)(F)F)C(F)(F)F)c([N+](=O)[O-])c1`, the growth inhibition is 25% (inactive).
On to `CCCc1cc(=O)oc2c3c(c4c(c12)OC(C)(C)CC4)O[C@@H](C)[C@H](C)[C@H]3O`, for which the growth inhibition is 21% (inactive).
For `O=Cc1cc(Br)ccc1O`, the growth inhibition is 8% (inactive) and -3% (inactive).
The same measure, in the same setting: then `Nc1ncnc2c1ncn2CCCl`, with -7% (inactive); and `CN(C)CCCN=c1c2ccccc2n(O)c2cccc([N+](=O)[O-])c12`, with 11% (inactive); and `CCOc1ccc2ccccc2c1C(Cc1ccc(Cl)cc1)NCCO` (configuration not stated), with 1% (inactive).
In the case of `CCCCCCCCCCCC(=O)CN1CCOCC1`, the growth inhibition is 39% (inactive).
As for `CCC(C)(C)c1cc(O)c(C(C)(C)CC)cc1O`, the growth inhibition is 18% (inactive).
On to `Nc1ccccc1Oc1ccc(Cl)cc1Cl`, for which the growth inhibition is 22% (inactive).
Consider `NNC(=O)c1ccc(NC(=O)CSc2nc3ccccc3s2)cc1`, for which the growth inhibition was 0% (inactive).
In the case of `CC(C)(c1ccc(O)cc1)c1ccc(O)cc1`, the growth inhibition is 9% (inactive) and 16% (inactive).
Regarding `CCN(CC)c1ccc(/C=C/c2ccnc3ccccc23)cc1`, the growth inhibition is -10% (inactive) and 7% (inactive).
Turning to `Oc1ccc(/C=N/NC(=S)NN2CCOCC2)nc1`, the growth inhibition is 20% (inactive).
Consider `COc1ccc(-c2c(C#N)c(-c3ccc(C)cc3)n(NS(=O)(=O)c3ccccc3)c(=O)c2C#N)cc1`, for which the growth inhibition was 49% (inactive).
As for `C1=C(c2ccccc2)N(CCc2ccccc2)C(c2ccccc2)=CN1Cc1ccccc1`, the growth inhibition is 2% (inactive).
As for `COC(=O)c1nnn(-c2ccc(S(N)(=O)=O)cc2)c1N`, the growth inhibition was 1% (inactive).
On to `O=C1C(CN2CCOCC2)CCCC1CN1CCOCC1` (configuration not stated), for which the growth inhibition was 3% (inactive).
In the case of `c1ccc(-c2nc3ccccc3[nH]2)cc1`, the growth inhibition was 4% (inactive).
For `COC(=O)[C@]1(C)CCC[C@]2(C)c3ccc(C(C)C)cc3CC[C@@H]12`, the growth inhibition is 0% (inactive).
Consider `CCOC(=O)c1ccc(NCc2ccc3ccccc3n2)cc1`, for which the growth inhibition is -6% (inactive).
The same measure, in the same setting: under `CCCCCCCCCCCCCCCC(=O)NCC[N+](C)(C)C` stands 10% (inactive); under `OC(c1nc2ccccc2[nH]1)C(O)C(O)C(O)c1nc2ccccc2[nH]1` (configuration not stated), 0% (inactive); under `O=[N+]([O-])c1ccc(N/N=C(/C=N/Nc2ccc([N+](=O)[O-])cc2)C(O)C(O)C(O)CO)cc1` (configuration not stated), 10% (inactive) and 27% (inactive).
Turning to `c1ccc2c(c1)CNc1ccccc1-2`, the growth inhibition was 6% (inactive).

Still in this experiment, the particulars now being: S. cerevisiae cln2 rad14 strain, at 50.0 µM (retest, dose inferred, filed as 5.0), stronger effect = higher value.
For the compound `CC(=O)OC1OC(CI)C(OC(C)=O)C(OC(C)=O)C1OC(C)=O` (configuration not stated), the growth inhibition was 49% (inactive).
Consider `Cc1cc(NS(=O)(=O)c2ccc(N=Nc3cc(N=Nc4ccc(S(=O)(=O)Nc5cc(C)nc(C)n5)cc4)c4c(NC(=O)C(Cl)Cl)cccc4c3OC(=O)C(Cl)Cl)cc2)nc(C)n1` (tested in a mixture with another compound), for which the growth inhibition was 80% (active).
For the compound `O=[N+]([O-])c1ccc(N/N=C/CC(O)(C(F)(F)F)C(F)(F)F)c([N+](=O)[O-])c1`, the growth inhibition is 98% (active).
In the case of `CCCc1cc(=O)oc2c3c(c4c(c12)OC(C)(C)CC4)O[C@@H](C)[C@H](C)[C@H]3O`, the growth inhibition is 94% (active).
Turning to `O=Cc1cc(Br)ccc1O`, the growth inhibition is 61% (inactive) and 30% (inactive).
On to `Nc1ncnc2c1ncn2CCCl`, for which the growth inhibition was 5% (inactive).
Take `CN(C)CCCN=c1c2ccccc2n(O)c2cccc([N+](=O)[O-])c12`: the growth inhibition is 8% (inactive).
The same measure, in the same setting: then `CCOc1ccc2ccccc2c1C(Cc1ccc(Cl)cc1)NCCO` (configuration not stated), with -7% (inactive); and `CCCCCCCCCCCC(=O)CN1CCOCC1`, with 99% (active).
Same read-out and setting: under `CCC(C)(C)c1cc(O)c(C(C)(C)CC)cc1O` stands 84% (active); under `Nc1ccccc1Oc1ccc(Cl)cc1Cl`, 98% (active); under `NNC(=O)c1ccc(NC(=O)CSc2nc3ccccc3s2)cc1`, 48% (inactive).
For the compound `CC(C)(c1ccc(O)cc1)c1ccc(O)cc1`, the growth inhibition is 39% (inactive) and 78% (active).
The same measure, in the same setting: then `CCN(CC)c1ccc(/C=C/c2ccnc3ccccc23)cc1`, with 97% (active) and 98% (active); and `Oc1ccc(/C=N/NC(=S)NN2CCOCC2)nc1`, with 91% (active); and `COc1ccc(-c2c(C#N)c(-c3ccc(C)cc3)n(NS(=O)(=O)c3ccccc3)c(=O)c2C#N)cc1`, with 58% (inactive).
Turning to `C1=C(c2ccccc2)N(CCc2ccccc2)C(c2ccccc2)=CN1Cc1ccccc1`, the growth inhibition is 96% (active).
On to `COC(=O)c1nnn(-c2ccc(S(N)(=O)=O)cc2)c1N`, for which the growth inhibition was 1% (inactive).
Same read-out and setting: then `O=C1C(CN2CCOCC2)CCCC1CN1CCOCC1` (configuration not stated), with 97% (active); and `c1ccc(-c2nc3ccccc3[nH]2)cc1`, with 39% (inactive).
Consider `COC(=O)[C@]1(C)CCC[C@]2(C)c3ccc(C(C)C)cc3CC[C@@H]12`, for which the growth inhibition is 41% (inactive).
Turning to `CCOC(=O)c1ccc(NCc2ccc3ccccc3n2)cc1`, the growth inhibition is 4% (inactive).
`CCCCCCCCCCCCCCCC(=O)NCC[N+](C)(C)C`: the growth inhibition was 99% (active).
On to `OC(c1nc2ccccc2[nH]1)C(O)C(O)C(O)c1nc2ccccc2[nH]1` (configuration not stated), for which the growth inhibition was -3% (inactive).
In the case of `O=[N+]([O-])c1ccc(N/N=C(/C=N/Nc2ccc([N+](=O)[O-])cc2)C(O)C(O)C(O)CO)cc1` (configuration not stated), the growth inhibition was 94% (active) and 96% (active).
As to `c1ccc2c(c1)CNc1ccccc1-2`, the growth inhibition was 16% (inactive).
